IL1B secr inh: qHTS for Inhibitors of Inflammasome Signaling: IL-1-beta AlphaLISA Primary Screen; AID 743279, 2014; THP-1 LPS/ATP IL-1B secretion, AlphaLISA, 16 h; hits give low values; activity change, % at 57.5 µM; actives 4.7% (n = 360,000); in the data active = activity change below about -50%; inconclusive = mostly about -30% to -49%
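THP-1 cells pretreated 1 hr with compounds (up to 57.5 uM final), then stimulated with LPS (250 ng/mL final) plus ATP (1.25 mM final); secreted IL-1B measured by AlphaLISA after 16 hr, decreased signal indicating inhibition.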
DT40 TDP1 no CPT: qHTS for Inhibitors of human tyrosyl-DNA phosphodiesterase 1 (TDP1): qHTS in cells in absence of CPT; actives 15% (n = 420,000); DT40 Tdp1-/- hTDP1 cells, no CPT, ATP luminescence, 48 h; Potency, µM (titrated, usually from 46.2 µM), without a hit: at the highest dose activity change, negative = growth inhibition, most hits filed as inhibitors; note: potency is the fitted concentration of half-maximal effect; nearly all actives have a fitted effect of over 55% in size
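A cellular qHTS used chicken DT40 cells lacking endogenous Tdp1 but carrying stably transfected human TDP1. Compounds were applied without camptothecin, and cell growth kinetics were judged by ATP-dependent luminescence after ≥48 hr.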
Gal4-VP16 FLuc: VP16 counterscreen qHTS for inhibitors of ROR gamma transcriptional activity; Drosophila S2 Gal4-VP16 UAS-luciferase, luminescence, 20 h; Potency, µM (series often up to 53.6 µM), for the others: at the highest dose activity, negative = inhibition, usual class: inhibitors; actives 3.5% (n = 310,000);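 note: Gal4-VP16 expression switched on by copper sulfate through the metallothionein promoter; potency is the fitted concentration of half-maximal effect; nearly all actives have a fitted effect of over 50% in size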
DT40 TDP1 CPT: qHTS for Inhibitors of human tyrosyl-DNA phosphodiesterase 1 (TDP1): qHTS in cells in presence of CPT | chicken DT40 Tdp1-/-;hTDP1 cells + 20 nM CPT, ATP luminescence, 48 h | Potency, µM (doses to about 46.2 µM), inactives show at the top dose activity change, negative = growth inhibition, actives largely listed as inhibitors | actives 12% (n = 420,000); note: potency is the fitted concentration of half-maximal effect; nearly all actives have a fitted effect of over 55% in size
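Chicken DT40 Tdp1-/- cells complemented with human TDP1, 400 cells/well, exposed to compounds plus 20 nM camptothecin for at least 48 h at 37 C; viability read as ATP content by CellTiter-Glo luminescence.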
LDHA block: qHTS assay for inhibitors of human lactate dehydrogenase. L-lactate dehydrogenase A chain (Homo sapiens), P00338. purified LDHA, NADH/diaphorase-resazurin fluorescence; hits give low values. activity change, % (values are at about 110 or 230 µM). actives 0.15% (n = 480,000); in the data active = activity change below about -30%; inconclusive = mostly about -25% to -30%;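 note: plate controls were DMSO wells for no effect and wells without enzyme for full effect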
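Enzyme activity of human lactate dehydrogenase 5 (2 nM; 0.06 mM NADH, 0.2 mM pyruvate, 5 min, RT) is measured via a resazurin/diaphorase fluorescence readout of residual NADH.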
RORg inh: qHTS for inhibitors of ROR gamma transcriptional activity | Nuclear receptor ROR-gamma (Mus musculus), P51450 | Drosophila S2 Gal4-RORgamma UAS-luciferase reporter, 20 h | Potency, µM (top dose mostly 53.6 µM), for the others: at the top dose activity change, negative = inhibition, usual class: inhibitors | actives 5.4% (n = 310,000) | AID 2551, 2010; note: potency is the fitted concentration of half-maximal effect; nearly all actives have a fitted effect of over 60% in size
Target sequence (P51450 whole entry, looked up, the tested form may be a part): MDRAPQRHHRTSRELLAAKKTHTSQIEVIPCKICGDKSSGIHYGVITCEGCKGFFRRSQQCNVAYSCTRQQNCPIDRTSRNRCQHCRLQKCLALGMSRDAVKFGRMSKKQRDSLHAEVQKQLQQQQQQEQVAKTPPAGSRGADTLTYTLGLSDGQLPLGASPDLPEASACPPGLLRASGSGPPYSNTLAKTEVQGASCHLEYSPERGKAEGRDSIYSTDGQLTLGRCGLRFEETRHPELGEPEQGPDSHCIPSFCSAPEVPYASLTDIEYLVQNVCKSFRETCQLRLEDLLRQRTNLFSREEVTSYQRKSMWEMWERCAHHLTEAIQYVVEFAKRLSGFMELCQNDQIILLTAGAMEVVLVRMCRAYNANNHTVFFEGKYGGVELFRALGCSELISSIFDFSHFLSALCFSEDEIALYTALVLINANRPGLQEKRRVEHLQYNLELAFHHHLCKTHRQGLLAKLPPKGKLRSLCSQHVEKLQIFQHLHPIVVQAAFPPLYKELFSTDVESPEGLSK
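Stably transfected Drosophila Schneider cells are the test system, with ROR gamma fused to Gal4 and luciferase under UAS control; luminescence is read after 20 hr of 700 uM copper sulfate induction at ambient temperature.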
* hit, by the source's call; i = inactive; u = inconclusive; x = not tested or not shown; [ ] = dose if it differs, or a comment. A selection: hits, their analogues and other compounds. The true share with any hit is near 18%. Unless noted, calls come from the whole dose curve; as a rule, active = well fitted curve in the direction sought with a large enough effect; inconclusive = small, poorly fitted or top-dose-only effect, or another doubt; inactive = no such curve, though single readings can be large; an effect the other way counts as inactive or inconclusive. Unless noted, % is set by controls: 0 for no effect and ±100 for the full control effect.

SMILES	IL1B secr inh	DT40 TDP1 no CPT	Gal4-VP16 FLuc	DT40 TDP1 CPT	LDHA block	RORg inh
COc1ccc(-n2c(=S)[nH]c3cc(C(=O)NCc4ccccc4OC)ccc3c2=O)c(OC)c1	-8.3	u	14.1µM*	4.6%	-1.7	14.1µM*
CCOc1ccccc1N1CCN(C(=O)c2cc(-c3cc(OC)ccc3OC)nc3ccccc23)CC1	u	13µM*	3.0%	23.1µM*	-6.8	0.4%
CC(NC(=O)CCc1nc2sc3c(c2c(=O)[nH]1)CCC3)c1cccc(C(F)(F)F)c1 (stereo unspecified)	x	x	x	x	4.1	x
CCC(c1nnnn1-c1ccc2c(c1)OCCO2)N1CCN(c2cccc(C)c2C)CC1 (stereo unspecified)	-12.2	18.4µM*	x	u	-8.3	x
O=C(Nc1cccc(C(F)(F)F)c1)c1ccc2snnc2c1	x	3.6%	x	-24.5%	3.4	x
CCCn1c(=O)n(CCC(=O)Nc2c(C)cccc2C)c2ccccc21	x	x	x	x	-8.7	x
CCCCN(CCCC)CP(=O)(c1ccccc1)c1ccccc1	-8.0	14.6µM*	-6.9%	16.4µM*	-1.6	0.7%
Cc1cc(C)c2nc(N3CCC(C(=O)NCc4ccc(OC(C)C)cc4)CC3)sc2c1	x	x	x	x	-4.6	x
Cc1ccc(-c2ccc(C=O)o2)cc1C	x	x	x	x	3.9	x
COCCN(C(=S)Nc1cc(C)cc(C)c1)C(C)c1cccs1 (stereo unspecified)	-9.6	u	22.4µM*	18.4µM*	-6.2	10µM*
CSc1ccc(C2=NN(S(=O)(=O)c3ccccc3)C(c3ccc4nccnc4c3)C2)cc1 (stereo unspecified)	x	x	x	x	-4.2	x
COc1ccc(S(=O)(=O)N(C)c2ccc(C(=O)N3CCN(C)CC3)cc2)cc1	9.7	-28.3%	-1.7%	-14.5%	0.1	2.0%
Cc1ccc(C)c(C(C)NC(=O)COc2ccccc2C#N)c1 (stereo unspecified)	x	x	x	x	3.3	x
Clc1ccccc1-c1noc(CSc2nnc(N3CCOCC3)n2Cc2ccccc2)n1	x	x	x	x	3.8	x
C=CCn1c(SC)nc2c1c(=O)n(C)c(=O)n2C	x	x	x	x	-1.1	x
COc1cc(/C=C/C(=O)Nc2ccccc2C(F)(F)F)cc(OC)c1OC	x	x	-3.0%	x	x	-39.4%
COc1ccc(C)cc1NC(=O)C1CCN(S(=O)(=O)c2cccc3cccnc23)CC1	3.3	u	-4.1%	-27.2%	2.6	10.1%
Cc1c(F)cccc1NC(=O)c1nn(C)c(=O)c2ccccc12	x	x	x	x	2.1	x
Cc1ccc2c(=O)cc(C(=O)Nc3ccc(S(=O)(=O)N(C)Cc4ccccc4)cc3)oc2c1C	x	3.26µM*	x	4.11µM*	3.9	x
O=C(C[n+]1ccnc2ccccc21)c1ccc(Cl)cc1	x	u	x	14.7%	x	x
CC(=O)c1c(C)[nH]c(C(=O)C(C)OC(=O)c2cccc(O)c2)c1C (stereo unspecified)	x	x	x	x	0.2	x
CCOc1ccc(S(=O)(=O)/N=C(/Nc2ccc(OC)cc2)c2ccccc2)cc1	i	-28.8%	u	-1.4%	2.6	u
COc1ccccc1NC(=O)CC1SC(=N)N(c2ccccc2)C1=O (stereo unspecified)	-7.4	u	-3.0%	-16.7%	-10.3	5.7%
O=C(CCCCCBr)N1CCC(CC2CC(c3cccc(Br)c3)=NO2)(C(=O)NCC2CCCCC2)CC1 (stereo unspecified)	u	20.6µM*	0.6%	u	3.8	41.6%
OC1(c2ccccc2)CC(c2ccccc2)c2ccccc2O1 (stereo unspecified)	-99.2*	u	x	-25.0%	-0.6	x
SMILES	IL1B secr inh	DT40 TDP1 no CPT	Gal4-VP16 FLuc	DT40 TDP1 CPT	LDHA block	RORg inh
Cn1c(=O)[nH]c(=O)c2c1nc(SCCc1ccccc1)n2CCc1ccccc1	x	x	x	x	-7.4	x
CCc1nn(C(CC)C(=O)NCC(C)c2ccccc2)c(=O)c2cc3occc3n12 (stereo unspecified)	u	-26.8%	5.7%	u	-1.5	-5.2%
Cc1nc2cc3c(=O)n(C)cnc3cc2n1Cc1ccccc1	0.0	16.4µM*	x	-15.2%	0.6	x
COC(=O)c1ccc(CSc2nnc3c(n2)[nH]c2ccccc23)cc1	1.6	-12.6%	2.5%	-9.6%	0.3	-17.5%
CC1CSc2n(-c3cccc(C(F)(F)F)c3)cc(-c3ccccc3)[n+]21 (stereo unspecified)	-0.7	16.4µM*	-2.3%	u	-0.9	-2.9%
O=C(NCCc1ccccc1)c1ccc(-c2cccnc2)c2ccoc12	-26.1	14.6µM*	x	u	-0.1	x
Cc1sc(NC(=O)/C=C/c2cccs2)c(C#N)c1C	x	x	x	x	2.5	x
Nc1nonc1-c1nc2ccccc2n1Cc1ccccc1	u	29.1µM*	-16.8%	u	-0.4	-24.5%
CCCN1C(=O)/C(=C/c2ccc(C)s2)SC1=Nc1ccc(OC)cc1	-11.1	u	2.2%	u	-1.9	2.4%
O=C(Nc1ccc(N2CCCC2)cc1)c1cccc(Cl)c1Cl	-17.7	16.4µM*	4.5%	u	-0.3	44.7%
CCOC(=O)Cc1csc(NC(=S)NC(=O)c2cccc([N+](=O)[O-])c2)n1	5.9	u	u	-18.8%	-6.9	11.2µM*
c1ccc2c(-c3csc(-c4ccncc4)n3)c[nH]c2c1	-15.4	14.6µM*	u	18.4µM*	-1.0	-23.6%
CCCCN(Cc1cc2cc(OC)ccc2[nH]c1=O)S(=O)(=O)c1ccc(C)cc1	-20.2	7.31µM*	u	10.3µM*	-0.9	u
CCOC(=O)C(NC(=O)CCNC(=O)c1ccccc1)C(=O)OCC	x	x	x	x	2.3	x
CC(C)c1ccc(Nc2ncc3c(n2)CCN(C(=O)Nc2ccc(F)c(Cl)c2)C3)cc1	-13.4	u	x	u	0.7	x
CCc1ccc(S(=O)(=O)c2nnn3c2nc(N2CCC(C(N)=O)CC2)c2cc(Cl)ccc23)cc1	x	23.1µM*	x	u	0.4	x
CC1(C)Cc2c(sc(NC(=O)COc3ccc(Cl)cc3)c2C(N)=O)C(C)(C)N1	-16.3	-1.3%	-7.9%	u	0.4	-5.7%
CCCCCCNc1nc2c(c(=O)n(C)c(=O)n2C)n1Cc1cccc(C)c1	x	x	x	x	1.9	x
CCOc1cc(C(=O)NCC(c2ccc(N(C)C)cc2)N2CCOCC2)cc(OCC)c1OCC (stereo unspecified)	x	18.4µM*	x	20.6µM*	6.4	x
Fc1ccc(NCc2ccccc2F)cc1	x	x	x	x	14.8	x
CCN(CC)S(=O)(=O)c1ccc(C(=O)/C=C/c2ccc(-c3ccc([N+](=O)[O-])cc3)o2)cc1	0.0	6.51µM*	6.1%	u	0.4	-29.3%
CCc1c(C)nc2c(-c3ccccc3)c(-c3ccccc3)[nH]n2c1=O	12.9	2.06µM*	1.0%	2.31µM*	-1.0	-15.1%

Bioassay records from PubChem BioAssay.
